Drawing on PubChem BioAssay (EPA / NIEHS), this text covers outcome and AC50 for 38 compounds.

A short description of experiment [1]: ACEA_ER_AUC_viability: ACEA Biosciences xCELLigence Real-Time Cell Analysis on Estrogen Receptor Agonism for Viability (AID 2283782).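 Note: hit means loss of impedance signal meaning reduced cell growth or viability.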 Put shortly: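 Read-out: real-time electrical impedance (RT-CES) area under curve, loss of signal taken as reduced viability, normalized to DMSO baseline. T-47D cells, charcoal-stripped serum medium, compounds up to 100 uM final, continuous exposure, 80 h.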

A short description of experiment [2]: STM_H9_NormalizedViability: Cytotoxicity Assessment at 120 hours in the Stemina devTOX quickPredict H9 human embryonic stem cell (hESC)-based Assay (AID 2283784). Put shortly:
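Viability of the cell layer was taken from live-cell protease cleavage of a fluorogenic substrate after compound exposure of undifferentiated H9 stem cells, with replenishment each 24h. Fluorescence was normalized to vehicle (0.1% DMSO).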

In experiment [3] the target is AR (gene 367) (UniProt P10275). Nature of the experiment: ACEA_AR_agonist_80hr: ACEA Biosciences xCELLigence Real-Time Cell Analysis on Androgen Receptor Agonism for Proliferation (AID 2283783).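 Note: hits increase impedance growth signal above DMSO baseline.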 A digest of the protocol: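 Impedance (RT-CES) growth signal at 80 h post-dose; 22Rv1 cells, 8-pt 1:4 series, top 100 uM final, DMSO ≤0.5%; duplicate plates; gain-of-signal fit relative to DMSO baseline.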

The target of experiment [4] is AR (gene 367) (UniProt P10275). In words: ACEA_AR_antagonist_80hr: ACEA Biosciences xCELLigence Real-Time Cell Analysis on Androgen Receptor Antagonism for Proliferation (AID 2283787).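 Note: 22Rv1 human prostate cancer cells with growth followed by electrical impedance; hits lower the impedance growth signal relative to DMSO.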 Put shortly:
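Measures real-time proliferation of 22Rv1 prostate cancer cells by electrode impedance at 80 hours after dosing. Test articles ran at eight concentrations (1:4 steps, top 100 uM final) in biological duplicate.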

Experiment [5] has as its target Estrogen receptor beta (Homo sapiens) (UniProt Q92731). Nature of the experiment: ATG_hERb_XSP1: Attagene TRANS-FACTORIAL Multi-Species (XSP1) HepG2 Assay for human Estrogen Receptor (ESR2) (AID 2283788). A digest of the protocol: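 Transient MRTU transfection of HepG2; ERβ–GAL4 TRANS format; 24 h dosing; 3 nM 6α-fluorotestosterone co-added; RNA → RT-PCR → 6-FAM primer extension → CE; activity vs DMSO.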

The nature of experiment [6]: ATG_M_06_XSP1: Attagene TRANS-FACTORIAL Multi-Species (XSP1) HepG2 Assay for M06 Transcription Factor (Internal Marker) (AID 2283790). Put shortly: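 This background-control readout tracks M06 reporter mRNA, measured by RT-PCR and capillary electrophoresis. HepG2 cells transiently carrying the GAL4-UAS reporter panel were dosed for 24 h with 3 nM 6-alpha-fluorotestosterone added for partial AR stimulation; increases were scored relative to DMSO.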

The nature of experiment [7]: ATG_M_61_XSP1: Attagene TRANS-FACTORIAL Multi-Species (XSP1) HepG2 Assay for M61 Transcription Factor (Internal Marker) (AID 2283797). Put shortly: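 Background-control readout: reporter transcripts measured by RT-PCR and capillary electrophoresis 24 h after dosing transiently transfected HepG2 multi-reporter cells, with 3 nM 6-alpha-fluorotestosterone present. Fitted in the positive direction relative to DMSO.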

Experiment [8] in a line: ATG_M_19_XSP1: Attagene TRANS-FACTORIAL Multi-Species (XSP1) HepG2 Assay for M19 Transcription Factor (Internal Marker) (AID 2283798). As for the experimental part: ATG_XSP1_multi-species_TRANS is a cell-based, multiplexed assay created by modifying the existing Attagene TRANS-FACTORIAL system to include a panel of nuclear receptors from some or all the following species: human (Homo sapiens), mouse (Mus musculus), frog (Xenopus laevis), zebrafish (Danio rerio), chicken (Gallus gallus), and turtle (Chrysemys picta). The ECOTOX-FACTORIAL format uses HepG2, a human liver cell line, with measurements taken at 24 hours after chemical dosing in a 24-well plate. Xsp1 included 3 nM 6-alpha-fluorotestosterone to partially stimulate the androgen receptor.ATG_M_19_XSP1 is one of 29 assay components measured or calculated from the ATG_XSP1_multi-species_TRANS assay. It is designed to make measurements of mRNA induction, a form of inducible reporter, as detected with fluorescence intensity signals by Reverse transcription polymerase chain reaction (RT-PCR) and Capillary electrophoresis technology.This assay endpoint, ATG_M_19_XSP1, was analyzed in the positive analysis fitting direction relative to DMSO as the negative control and baseline of activity. […] Furthermore, this assay endpoint can be referred to as a secondary readout, because this assay has produced multiple assay endpoints where this one serves a background control function. […]

The nature of experiment [9]: ATG_M_32_XSP1: Attagene TRANS-FACTORIAL Multi-Species (XSP1) HepG2 Assay for M32 Transcription Factor (Internal Marker) (AID 2283799). A digest of the protocol:
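Reporter transcripts from the M32 internal-control unit measured by RT-PCR, FAM labelling, HpaI digestion and capillary electrophoresis after 24 h compound exposure of transfected HepG2, 3 nM 6-alpha-fluorotestosterone included; DMSO baseline, positive-direction fit.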

Experiment [10] addresses Peroxisome proliferator-activated receptor gamma (Homo sapiens) (UniProt P37231). Nature of the experiment: ATG_hPPARg_XSP1: Attagene TRANS-FACTORIAL Multi-Species (XSP1) HepG2 Assay for human Peroxisome Proliferator-activated Receptor gamma (PPARg) (AID 2283800). Put shortly: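 Reporter mRNA induction, measured by RT-PCR with capillary electrophoresis 24 h after dosing, scored as gain over DMSO. Transfected HepG2 cells express exogenous NR-Gal4 chimeras driving GAL4-UAS reporters; medium includes 3 nM 6-alpha-fluorotestosterone.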

Several values for one entry are separate records, joined by “and”; a condition that tells them apart may be missing. Identical values can stand only once. Records with an inconclusive call do not appear. Some compounds were tested as several samples or in several runs, with calls that do not always agree. Activity calls are given as the source filed them. Rule for the calls: active = hit-call score of the fitted dose curve at least 0.9, where 1 is the maximum; inconclusive = response in the unintended direction; inactive = score below 0.9.

What is called AC50 is the midpoint of the concentration-response curve, whichever way the signal moves.

Sequence of AR (gene 367) (P10275 whole entry, looked up): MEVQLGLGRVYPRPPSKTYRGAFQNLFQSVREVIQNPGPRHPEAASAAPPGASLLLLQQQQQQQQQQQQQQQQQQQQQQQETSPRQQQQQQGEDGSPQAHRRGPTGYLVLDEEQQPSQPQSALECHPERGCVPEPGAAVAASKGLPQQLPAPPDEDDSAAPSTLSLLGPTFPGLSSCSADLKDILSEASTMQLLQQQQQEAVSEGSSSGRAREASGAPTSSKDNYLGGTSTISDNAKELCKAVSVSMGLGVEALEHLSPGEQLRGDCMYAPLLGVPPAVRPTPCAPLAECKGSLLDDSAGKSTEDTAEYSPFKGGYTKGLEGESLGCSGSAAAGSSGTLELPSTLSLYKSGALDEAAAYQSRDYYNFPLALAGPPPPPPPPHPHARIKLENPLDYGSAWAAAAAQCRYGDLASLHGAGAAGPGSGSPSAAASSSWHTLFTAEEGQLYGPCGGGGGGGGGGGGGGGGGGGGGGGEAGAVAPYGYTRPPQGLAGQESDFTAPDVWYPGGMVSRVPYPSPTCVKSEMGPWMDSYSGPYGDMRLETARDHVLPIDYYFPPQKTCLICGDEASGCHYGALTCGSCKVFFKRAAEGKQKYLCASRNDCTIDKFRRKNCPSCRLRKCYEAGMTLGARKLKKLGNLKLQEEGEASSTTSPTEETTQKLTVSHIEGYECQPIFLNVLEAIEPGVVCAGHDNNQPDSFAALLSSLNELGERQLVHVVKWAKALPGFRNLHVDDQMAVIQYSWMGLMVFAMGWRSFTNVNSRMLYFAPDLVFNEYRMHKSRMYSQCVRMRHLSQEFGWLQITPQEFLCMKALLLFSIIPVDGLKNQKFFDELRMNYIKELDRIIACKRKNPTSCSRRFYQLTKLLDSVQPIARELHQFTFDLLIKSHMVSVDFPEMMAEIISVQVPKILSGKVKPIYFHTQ
Sequence of Peroxisome proliferator-activated receptor gamma (Homo sapiens) (P37231 whole entry, looked up, the tested form may be a part): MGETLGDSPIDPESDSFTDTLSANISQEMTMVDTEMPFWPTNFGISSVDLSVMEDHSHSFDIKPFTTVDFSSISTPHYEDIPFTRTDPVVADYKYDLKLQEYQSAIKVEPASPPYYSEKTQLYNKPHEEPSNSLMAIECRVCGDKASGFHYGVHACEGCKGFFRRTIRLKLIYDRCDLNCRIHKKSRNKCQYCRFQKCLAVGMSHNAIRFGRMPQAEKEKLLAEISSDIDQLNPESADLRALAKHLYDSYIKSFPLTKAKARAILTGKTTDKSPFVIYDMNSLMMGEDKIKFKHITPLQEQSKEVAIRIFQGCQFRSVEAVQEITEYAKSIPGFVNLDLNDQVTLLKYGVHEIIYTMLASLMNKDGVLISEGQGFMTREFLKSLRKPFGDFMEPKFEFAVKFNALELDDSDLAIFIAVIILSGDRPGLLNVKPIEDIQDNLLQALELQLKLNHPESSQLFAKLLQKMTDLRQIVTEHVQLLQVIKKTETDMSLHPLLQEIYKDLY
Sequence of Estrogen receptor beta (Homo sapiens) (Q92731 whole entry, looked up, the tested form may be a part): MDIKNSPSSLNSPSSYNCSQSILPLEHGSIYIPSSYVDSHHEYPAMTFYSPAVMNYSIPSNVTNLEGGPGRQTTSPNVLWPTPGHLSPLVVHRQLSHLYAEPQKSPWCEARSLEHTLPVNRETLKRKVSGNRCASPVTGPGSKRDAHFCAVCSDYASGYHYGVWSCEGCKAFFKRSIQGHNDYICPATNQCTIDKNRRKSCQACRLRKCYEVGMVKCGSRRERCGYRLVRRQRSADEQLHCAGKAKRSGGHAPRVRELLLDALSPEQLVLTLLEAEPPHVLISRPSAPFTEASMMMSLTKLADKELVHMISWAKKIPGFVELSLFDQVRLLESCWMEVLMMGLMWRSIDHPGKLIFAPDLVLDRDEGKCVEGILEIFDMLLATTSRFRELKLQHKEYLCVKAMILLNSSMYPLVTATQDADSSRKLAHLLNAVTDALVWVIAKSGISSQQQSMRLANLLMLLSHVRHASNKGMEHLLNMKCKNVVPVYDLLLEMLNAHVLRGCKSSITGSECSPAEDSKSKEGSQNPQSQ

As to `C=C(C)C(=O)OCC1CO1` (configuration not stated), the result in [1] was inactive.

Regarding `NNC(N)=S`, in experiment [1], the compound was called inactive.

Regarding `Nc1ccc2ccccc2c1`, in experiment [2], the outcome was inactive.

As for `Cc1ccc(C(=O)Cl)cc1`, the compound was called inactive in experiment [1].

`CCCCCCCc1ccc(O)cc1`: the AC50 in experiment [1] is 28 µM (active) and 26.6 µM (active) and 27.7 µM (active); in [4], 50 µM (active). For the same compound, in experiment [3], the compound was classed as inactive.

As to `CO/N=C(/C(=O)OC)c1ccccc1COc1ccccc1C`, the compound was classed as inactive in experiment [4].

`CCCCC(CC)COP(=O)(Oc1ccccc1)Oc1ccccc1` (configuration not stated): the AC50 in experiment [1] is 85.5 µM (active); in experiment [4], 16.6 µM (active). Also, the outcome in experiment [2] was inactive.

As for `ClC1=C(Cl)C2(Cl)C3C(Cl)C(Cl)CC3C1(Cl)C2(Cl)Cl` (configuration not stated), the AC50 in experiment [1] is 91.7 µM (active); in experiment [4] it was 5.06 µM (active). For the same compound, the call in experiment [3] was inactive.

For the compound `CCN(CC)C1CCCCC1`, the call in experiment [1] was inactive.

On to `Oc1ccccc1Br`, for which the compound was classed as inactive in experiment [1].

As for `C=CC(=O)OCC(F)(F)C(F)F`, in [1], the call was inactive.

`CCOC(=O)c1ccccc1C(=O)OCC`: the call in experiment [1] and in experiment [2] was inactive.

For the compound `C/C(=N\NC(=O)Nc1cc(F)cc(F)c1)c1ncccc1C(=O)O`, the compound was called inactive in experiment [1].

Consider `ClC(Cl)=C(c1ccc(Cl)cc1)c1ccccc1Cl`, for which, in experiment [1], the result was inactive.

Regarding `COP(N)(=S)OC`, the AC50 in experiment [1] was 32.4 µM (active).

Take `CC(C)(C)OOC(C)(C)C`: the call in experiment [1] was inactive.

Take `CNC(=O)Oc1ccc(N(C)C)c(C)c1`: the AC50 in [1] was 39.7 µM (active).

For the compound `Cc1ccc(N)cc1N`, the AC50 in [2] is 36.1 µM (active).

Turning to `O=P(Oc1ccccc1)(Oc1ccccc1)Oc1ccccc1`, the AC50 in experiment [1] was 86.8 µM (active); in [10], 6.88 µM (active). Besides, the result in experiment [2], in experiment [5], in experiment [6], in experiment [7], in experiment [8] and in experiment [9] was inactive.

For `OCC(F)(F)OC(F)(F)C(F)(F)OC(F)(F)C(F)(F)OC(F)(F)CO`, the AC50 in experiment [1] was 137 µM (active).

For the compound `CC1(C)CN=C(NN=C(/C=C/c2ccc(C(F)(F)F)cc2)/C=C/c2ccc(C(F)(F)F)cc2)NC1`, the figures for the AC50 in [1] and in experiment [4] were 2.02 µM (active) and 12.3 µM (active), respectively.

Turning to `CCCCN(CCCC)SN(C)C(=O)Oc1cccc2c1OC(C)(C)C2`, in experiment [1], the AC50 is 79.2 µM (active).

With `CCN(CC)c1ccccc1`, the compound was classed as inactive in experiment [3] and in experiment [4].

Turning to `COC(=O)C(F)(F)C(F)(F)OC(F)(C(F)(F)F)C(F)(F)OC(F)=C(F)F` (configuration not stated), the compound was called inactive in experiment [1].

Take `[N-]=[N+]=[N-]`: in [4], the concentration at half-maximal activity (AC50) was 50 µM (active).

For `CCCCN(CC)C(=O)SCCC`, the compound was called inactive in experiment [3] and in experiment [4].

For the compound `O=c1ssc(Cl)c1Cl`, the compound was classed as inactive in experiment [1].

As for `Nc1ccc(Cl)cc1`, in experiment [1], the AC50 was 8.49 µM (active) and the compound was classed as inactive.

As to `O=P(OCC(Br)CBr)(OCC(Br)CBr)OCC(Br)CBr` (configuration not stated), the outcome in experiment [1], in [3] and in experiment [4] was inactive.

As to `c1cc2c3c(cccc3c1)CC2`, the compound was classed as inactive in [3] and in experiment [4].

`O=C(O)C1C(C(=O)O)C2(Cl)C(Cl)=C(Cl)C1(Cl)C2(Cl)Cl` (configuration not stated): the result in [2] was inactive.

On to `c1ccc2c(c1)Nc1ccccc1S2`, for which the compound was classed as inactive in [1] and in [2].

Take `CCC1(c2ccccc2)C(=O)N=C(O)NC1=O` (configuration not stated): the result in experiment [2] was inactive.

For the compound `CC(C)(C)N(NC(=O)c1ccc(Cl)cc1)C(=O)c1ccccc1`, in experiment [4], the result was inactive.

Take `CCNc1nc(Cl)nc(NC(C)(C)C)n1`: the call in experiment [3] and in experiment [4] was inactive.

In the case of `C=CC(=O)OCC(CC)(COC(=O)C=C)COC(=O)C=C`, in [1], the AC50 is 10.1 µM (active).

Consider `CC(C)Nc1ccc(Nc2ccccc2)cc1`, for which the AC50 in experiment [1] was 18 µM (active).

`CCC(C)(C)c1ccc(O)cc1`: the AC50 was 88.4 µM (active) in [1] and 50 µM (active) in experiment [2].
